Measurements as given in the supplement of paper PMC12669032.

The compounds below were run on Escherichia coli IAI1 (assay: growth AUC relative to DMSO control (median of replicates) (fraction); higher = more growth (less inhibition), active = hit call of the paper). Conditions: 20 µM; 24 h;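 active = AUC reduced over 20% with Padj below 0.05 in at least 2 of 3 replicates; inactive = otherwise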.
In short: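 Area under the growth curve was normalised to the plate median of solvent-only wells, except on the industrial chemical plate, where row and column medians were used. Curves came from gut bacterial monocultures grown anaerobically at 37 °C in mGAM with 20 µM compound (1% DMSO), starting at OD600 0.05 and read at OD600 every hour for 24 h. The minimum OD of each curve was set to 0, and values are medians of three biological replicates grown on separate days.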

Growth AUC, inactive:
N#Cc1ccc(CC(=NNC(=O)Nc2ccc(OC(F)(F)F)cc2)c2cccc(C(F)(F)F)c2)cc1 (mixture of isomers) 1.02, COC(=O)C(C)Oc1ccc(Cl)cc1Cl (stereo unspecified) 0.988, CC(C)N(C(=O)C(=O)O)c1ccccc1 1.05, c1ccc(CNc2ncnc3nc[nH]c23)cc1 1.01, C=CCc1ccc(O)c(OC)c1 1, CCCCOC(=O)COc1ccc(Cl)cc1Cl 1.03, CC(Oc1ccc(Cl)cc1Cl)C(=O)NC(C)(C#N)C(C)C (stereo unspecified) 1.01, Cc1cccc(C)c1N(CC(=O)O)C(=O)CS(=O)(=O)[O-].[Na+] 0.946, c1ccc2cc3ccccc3cc2c1 0.967, Cn1cc(C(=O)Nc2ccc(F)cc2-c2ccc(Cl)c(Cl)c2)c(C(F)F)n1 0.997, O=c1cccc2n1CCn1c-2cccc1=O 0.968, CCCCCCC(C)OC(=O)COc1nc(F)c(Cl)c(N)c1Cl (stereo unspecified) 1.01, Cc1[nH]n(C)c(=O)c1C(=O)c1ccc(C(F)(F)F)cc1S(C)(=O)=O 1.08, COC(=O)[C@@H](C)Oc1ccc(Oc2ncc(C(F)(F)F)cc2Cl)cc1 1.01, CC(C)OC(=O)N[C@H](C(=O)N[C@H](C)c1nc2ccc(F)cc2s1)C(C)C 1, O.O=C(Nc1ccc([N+](=O)[O-])cc1Cl)c1cc(Cl)ccc1O 0.973
